Bioassay records (PubChem BioAssay)
Shown are actives, neighbours in structure and some others; about 19% of the full set was active somewhere.
TGFb SMAD3 inh – inhibitors of TGF-b signaling | HepG2 CAGA-GFP TGF-b/SMAD3 reporter, GFP fluorescence, 18 h; TGF-beta stimulated, 500 pg/mL final | Potency, µM (top dose mostly 46.1 µM), actives largely listed as inhibitors | 410,000 tested, 1.2% active | AID 588855; note: nearly all actives have a fitted effect of over 65% in size
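HEPG2 CAGA-GFP cells (1000/well, DMEM with 1% FBS) were pre-incubated 2 h at 37 degrees C, given compound by pin tool, then stimulated with TGF-beta at 500 pg/mL final for 18 h before per-cell GFP fluorescence imaging.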
IL-1B inflam inh – blocks inflammasome-driven IL-1 beta release. activity change, % at 57.5 µM. AID 743279. 360,000 tested, 4.7% active. THP-1 LPS/ATP IL-1B secretion, AlphaLISA, 16 h; stronger effect = lower value; in the data active = activity change below about -50%; inconclusive = mostly about -30% to -49%
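Secreted IL-1B measured by AlphaLISA bead assay after 16 h compound exposure of THP-1 cells; compounds (final up to 57.5 uM) added 1 h before LPS (250 ng/mL) and ATP (1.25 mM) stimulation; lower signal means less secretion.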
HepG2 viability – counter-screen for TGF-b inhibitors: cytotoxicity in HepG2 cells; HepG2 CAGA-GFP viability, ATP luminescence, 18 h; Potency, µM (series often up to 46.1 µM), most hits filed as cytotoxic; 410,000 tested, 0.76% active
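HepG2 CAGA-GFP cells (1000/well, DMEM with 1% FBS) received compound, then TGF-beta at 500 pg/mL final, and were incubated 18 hours at 37 degrees C. Viability was read by CellTiter-Glo luminescence. Media-only wells were set as complete cell-killing and DMSO as no toxicity.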
DT40 TDP1 CPT – growth inhibition of DT40 Tdp1-/-;hTDP1 cells with camptothecin (screen for TDP1 inhibitors); chicken DT40 Tdp1-/-;hTDP1 cells + 20 nM CPT, ATP luminescence, 48 h; Potency, µM (series often up to 46.2 µM), usual class: inhibitors; 420,000 tested, 12% active; AID 686979; note: nearly all actives have a fitted effect of over 55% in size
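Chicken DT40 Tdp1-/- cells complemented with human TDP1, 400 cells/well, exposed to compounds plus 20 nM camptothecin for at least 48 h at 37 C; viability read as ATP content by CellTiter-Glo luminescence.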
TDP1 cell noCPT – qHTS for Inhibitors of human tyrosyl-DNA phosphodiesterase 1 (TDP1): qHTS in cells in absence of CPT; DT40 Tdp1-/- hTDP1 cells, no CPT, ATP luminescence, 48 h; Potency, µM (doses to about 46.2 µM), most hits filed as inhibitors; 420,000 tested, 15% active; note: nearly all actives have a fitted effect of over 55% in size
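Growth of hTDP1-complemented DT40 Tdp1-knockout cells is measured by ATP luminescence after at least 48 hr compound exposure at 37 °C, with DMSO substituting for the 20 nM CPT used in the parallel screen.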
TDP1 inh – inhibitors of human tyrosyl-DNA phosphodiesterase TDP1; recombinant TDP1, AlphaScreen DNA substrate cleavage; Potency, µM (highest dose often 130 µM), usual class: inhibitors; 350,000 tested, 0.28% active; AID 485290; note: nearly all actives have a fitted effect of over 40% in size
Target sequence (Q9NUW8 whole entry, looked up): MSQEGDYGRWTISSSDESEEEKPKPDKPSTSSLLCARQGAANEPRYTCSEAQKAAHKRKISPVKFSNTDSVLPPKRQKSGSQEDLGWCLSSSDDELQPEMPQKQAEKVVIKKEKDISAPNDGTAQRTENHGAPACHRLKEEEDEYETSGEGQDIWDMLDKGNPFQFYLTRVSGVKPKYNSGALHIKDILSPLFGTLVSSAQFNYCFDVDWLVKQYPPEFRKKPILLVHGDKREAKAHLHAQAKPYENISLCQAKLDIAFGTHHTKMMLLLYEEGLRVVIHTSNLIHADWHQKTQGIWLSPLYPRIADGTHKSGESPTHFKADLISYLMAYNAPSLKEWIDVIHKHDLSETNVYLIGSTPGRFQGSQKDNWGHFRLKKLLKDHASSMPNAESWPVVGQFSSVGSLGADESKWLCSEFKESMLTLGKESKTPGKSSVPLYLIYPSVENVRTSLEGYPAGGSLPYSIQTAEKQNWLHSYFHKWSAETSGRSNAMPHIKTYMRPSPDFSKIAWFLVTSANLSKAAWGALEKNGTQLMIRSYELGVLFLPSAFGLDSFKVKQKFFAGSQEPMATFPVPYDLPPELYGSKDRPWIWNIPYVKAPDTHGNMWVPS
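Here, a 5' biotin and 3' phosphotyrosine-FITC DNA oligonucleotide reports Tdp1 activity: intact substrate bridges AlphaScreen beads, while cleavage leaves a 3' phosphate and drops signal. All incubations at room temperature.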
Each line names hits and unclear results; the compound was inactive in the other large screens. Unless noted, calls come from the whole dose curve; as a rule, active = well fitted curve in the direction sought with a large enough effect; inconclusive = small, poorly fitted or top-dose-only effect, or another doubt; inactive = no such curve, though single readings can be large; an effect the other way counts as inactive or inconclusive.

Cc1ccc(Cc2nc3ccccc3nc2SCC(=O)N2CCCCC2C)cc1 (centres undefined)	TGFb SMAD3 inh 15.8µM, DT40 TDP1 CPT 14.6µM, TDP1 cell noCPT 23.1µM (no result: IL-1B inflam inh)
O=C(N/N=C/c1ccccn1)c1cc(-c2ccc(Br)s2)[nH]n1	DT40 TDP1 CPT inconclusive, TDP1 cell noCPT inconclusive (no result: TDP1 inh)
COc1ccccc1CCNC(=O)C1CCN(c2nc3ccccc3nc2C(F)(F)F)CC1	DT40 TDP1 CPT 16µM, TDP1 cell noCPT 7.3µM (no result: IL-1B inflam inh)
CN(C)CCN(C(=O)c1ccc(N2C(=O)CCC2=O)cc1)c1nc2cc3c(cc2s1)OCO3	none
CCCN(Cc1cc2cccc(C)c2[nH]c1=O)C(=O)c1cccc(OC)c1	DT40 TDP1 CPT inconclusive, TDP1 cell noCPT 16µM (no result: TDP1 inh)
Cc1cc2c(s1)c1cnn(Cc3ccc(F)cc3F)c(=O)c1n2C	none (no result: TGFb SMAD3 inh, IL-1B inflam inh, HepG2 viability, DT40 TDP1 CPT, TDP1 cell noCPT)
C=CCN(Cc1nc(-c2ccc(OC)c(OC)c2)oc1C)C1CCS(=O)(=O)C1 (centres undefined)	none
Cc1ccccc1N=C(c1ccccc1)C1C(=O)c2ccccc2C1=O	TGFb SMAD3 inh inconclusive, DT40 TDP1 CPT 10.3µM, TDP1 cell noCPT 10.3µM (no result: TDP1 inh)
COc1ccc(OC)c(-c2cc(C(=O)Nc3ccccc3C(N)=O)c3ccccc3n2)c1	DT40 TDP1 CPT 20.6µM, TDP1 cell noCPT 8.2µM (no result: TDP1 inh)
CCCNC(=O)Nc1cc(C(=O)NCc2cccc(OCC)c2)ccc1N1CCCC1	none (no result: IL-1B inflam inh)
O=C(O)c1ccc(OCCN2CCCC2=O)cc1	none
c1ccc(N/N=C(\Cc2ncc[nH]2)c2ccccc2)cc1	none
CCCCN(CC)C(=O)c1nn(C)c2c1CSc1ccccc1-2	DT40 TDP1 CPT inconclusive, TDP1 cell noCPT 23µM (no result: IL-1B inflam inh)
N#C/C(=C(/O)COC(=O)CSc1ccc2ccccc2c1)c1nc2ccccc2[nH]1	IL-1B inflam inh -105, DT40 TDP1 CPT 5.2µM, TDP1 cell noCPT 2.9µM
O=S(=O)(c1ccc(SCCO)nc1)N1CCOCC1	none
O=C(CN1CCCN(S(=O)(=O)c2ccc(Br)s2)CC1)Nc1ccc(Cl)cc1	IL-1B inflam inh -76, DT40 TDP1 CPT inconclusive, TDP1 cell noCPT inconclusive
COc1ccc(-c2csc(NC(=O)CSc3nc4ccccc4c(=O)[nH]3)n2)cc1	DT40 TDP1 CPT inconclusive, TDP1 cell noCPT inconclusive, TDP1 inh 79µM
Cc1cc(N2C(=O)C3C4C=CC(C4)C3C2=O)ccc1NC(=O)c1cccs1 (centres undefined)	TDP1 cell noCPT inconclusive, TDP1 inh 12.6µM
CCCCNC(=O)C1(C)CCCCN1Cc1ccccc1-c1ccccc1 (centres undefined)	TGFb SMAD3 inh inconclusive, HepG2 viability 20µM, DT40 TDP1 CPT inconclusive, TDP1 cell noCPT inconclusive (no result: TDP1 inh)
COc1cc(NC(=O)[C@H]2CCCN2S(=O)(=O)c2cccc3cccnc23)cc(OC)c1OC	TGFb SMAD3 inh inconclusive, DT40 TDP1 CPT 15µM, TDP1 cell noCPT inconclusive
C[C@@H]1CN([C@@H](C)CO)C(=O)c2cc(NC(=O)C3CCCCC3)ccc2O[C@@H](C)CCCCO[C@@H]1CN(C)Cc1ccncc1	none (no result: TDP1 inh)
CCOc1ccc(-n2c(C)cc(C(=O)CCl)c2C)cc1	TGFb SMAD3 inh 12.6µM, IL-1B inflam inh -99.4, DT40 TDP1 CPT 2.91µM, TDP1 cell noCPT 4.61µM
CCOc1ccc(CN2CCc3nc(N4CCN(c5ccccc5OC)CC4)ncc3C2)cc1OC	TGFb SMAD3 inh inconclusive, DT40 TDP1 CPT 9.2µM, TDP1 cell noCPT 10µM (no result: IL-1B inflam inh)
COc1cccc(NC(=O)C2(C)CCN2Cc2ccc(OC)c3ccccc23)c1 (centres undefined)	DT40 TDP1 CPT inconclusive (no result: TDP1 inh)
COc1ccc(OCC(=O)Nc2ccc(C(=O)OCc3cc(=O)n4nc(C)sc4n3)cc2)cc1	DT40 TDP1 CPT 13µM, TDP1 cell noCPT 21µM (no result: IL-1B inflam inh)
CCCc1nn2c(=O)cc(COc3ccc(/C=C(\C#N)C(=O)Nc4ccccc4)cc3)nc2s1	none (no result: IL-1B inflam inh)
CCCNC(=O)CSc1n[nH]c(=O)n1CCc1ccccc1	none (no result: TDP1 inh)
Cc1ccc(Nc2nc3ccccc3n3cnnc23)c(Cl)c1	none (no result: TDP1 inh)
CCCCCC(=O)Nc1ccc(N2CCN(C(=O)c3ccccc3)CC2)cc1	TDP1 cell noCPT inconclusive
CCOC(=O)c1cc(S(=O)(=O)Nc2ccc(Br)c(C)c2)[nH]n1	TDP1 cell noCPT inconclusive (no result: IL-1B inflam inh)
N#Cc1ccccc1S(=O)(=O)N1CCN(CC(=O)Nc2ccnn2C2CCCC2)CC1	none
Cc1cc(-c2ccccc2)n(-c2cc(N/N=C/c3ccccc3O)ncn2)n1	TGFb SMAD3 inh inconclusive, DT40 TDP1 CPT 4.6µM, TDP1 cell noCPT 3.3µM
CN1CCN(CCCCOc2ccccc2C=O)CC1	IL-1B inflam inh -84.5, DT40 TDP1 CPT inconclusive, TDP1 cell noCPT inconclusive
Cc1c(P(=S)(c2ccccc2)c2ccccc2)c2ccccc2n1C(=O)NCc1ccccc1	none (no result: TGFb SMAD3 inh, IL-1B inflam inh, HepG2 viability, DT40 TDP1 CPT, TDP1 cell noCPT)
COC(=O)c1ccc(OCC(O)CN2C(=O)c3ccccc3S2(=O)=O)cc1 (centres undefined)	IL-1B inflam inh inconclusive, TDP1 cell noCPT inconclusive
N#CCCn1c(=O)c(-c2cccs2)nc2cnc(Oc3ccccc3)nc21	TDP1 cell noCPT inconclusive (no result: TGFb SMAD3 inh, IL-1B inflam inh, HepG2 viability, TDP1 inh)
O=C1C2CC=CCC2C(=O)N1c1ccc(NCCc2ccccc2)c([N+](=O)[O-])c1 (centres undefined)	DT40 TDP1 CPT inconclusive, TDP1 cell noCPT 23µM
CCCCCCSc1cc(-c2nc3cc(C)ccn3c2NCCCC)ccc1OC	TGFb SMAD3 inh inconclusive, IL-1B inflam inh -87.2, DT40 TDP1 CPT 13µM, TDP1 cell noCPT 16.4µM
